Test systems include NCI-H23 lung; NCI-H226 lung; HOP-62 NSCLC; NCI-H460 lung; HOP-92 NSCLC; NCI-H522 lung; A549/ATCC NSCLC; 786-0 renal; COLO 205 colon; DU-145 prostate; K-562 leukemia; MALME-3M melanoma; MDA-MB-231 breast; RXF 393 renal; SF-268 CNS; SF-295 CNS; SF-539 CNS; UACC-257 melanoma; M14 melanoma.
What all share (experiment): NCI-60 one-dose screen, 48 h (100 = growth as untreated, 0 = no growth, -100 = all killed)
Conditions in all cases: 10 µM

The panel holds about 83,000 compounds, 20% with a hit somewhere; the sample as a whole holds those more often.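 Treatment: one concentration, 48 hours, 96-well format. Scoring: percent growth, with anything below 10 considered active.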 Unmarked numbers belong to inactive results. Activity calls are given as the source filed them.

Drawing on PubChem BioAssay (NCI), this text covers growth for 8 molecules.

As for `COC(=O)C1(O)NC(=C(C#N)C#N)C(C#N)=C1C(=O)c1ccc(OC)c(OC)c1` (configuration not stated), the growth was 103% in the experiment with NCI-H23 lung; 93.6% in the experiment with NCI-H226 lung; 96.1% in the experiment on HOP-62 NSCLC; 100% in the experiment on NCI-H460 lung; 90.3% with HOP-92 NSCLC; 90.3% with NCI-H522 lung. The growth in the experiment with A549/ATCC NSCLC is 91.9%; in the experiment with 786-0 renal it was 101%; with COLO 205 colon, 120%; with DU-145 prostate, 111%; with K-562 leukemia it was 100%; in the experiment on MALME-3M melanoma, 103%. Moreover, the growth was 119% with MDA-MB-231 breast; 100% in the experiment with RXF 393 renal; 98.5% with SF-268 CNS; 105% in the experiment with SF-295 CNS; 104% in the experiment with SF-539 CNS; 81.7% in the experiment with UACC-257 melanoma. Moreover, the growth in the experiment with M14 melanoma is 97.9%.

`CCOC(=O)C1=CSC2=NC3=C(CCC/C3=C\c3cc(OC)c(OC)c(OC)c3)C(c3cc(OC)c(OC)c(OC)c3)N12` (configuration not stated): the growth in the experiment on NCI-H23 lung is 52.3%; in the experiment on NCI-H226 lung, 67.5%; with HOP-62 NSCLC, 74.5%; with NCI-H460 lung it was 23.3%; in the experiment on HOP-92 NSCLC, 84.8%; in the experiment with NCI-H522 lung, 95.4%. Besides, the growth in the experiment on A549/ATCC NSCLC was 65.1%; with 786-0 renal, 91.3%; in the experiment on COLO 205 colon it was 52.7%; in the experiment on DU-145 prostate, 8.85% (active); with K-562 leukemia, 38.7%; with MALME-3M melanoma, 74.6%. The growth in the experiment with MDA-MB-231 breast is 74.2%; with RXF 393 renal, 32.7%; in the experiment on SF-268 CNS, 33.3%; in the experiment on SF-295 CNS, 55.8%; in the experiment on SF-539 CNS it was 49.9%; with UACC-257 melanoma it was 58.1%. The growth with M14 melanoma was 16.9%.

On to `CC(C)N(CCOc1ccc(-c2nc3sccn3c2-c2ccnc(S(C)(=O)=O)n2)cc1)C(C)C`, for which the growth in the experiment on NCI-H23 lung is 90.3%; in the experiment with NCI-H226 lung, 87.7%; in the experiment with HOP-62 NSCLC, 85.2%; in the experiment with NCI-H460 lung, 102%; in the experiment with HOP-92 NSCLC it was 29.6%; with NCI-H522 lung, -26.9% (active). The growth in the experiment with A549/ATCC NSCLC is 105%; in the experiment on 786-0 renal it was 77.6%; in the experiment with COLO 205 colon, 86.8%; in the experiment with DU-145 prostate, 99.9%; in the experiment with K-562 leukemia, 62.9%; in the experiment on MALME-3M melanoma, 102%. Further, the growth in the experiment on MDA-MB-231 breast was 75.4%; in the experiment on RXF 393 renal, 93.2%; in the experiment with SF-268 CNS, 96.3%; in the experiment on SF-295 CNS it was 108%; with SF-539 CNS, 95.4%; in the experiment with UACC-257 melanoma it was 78.4%. Besides, in the experiment with M14 melanoma, the growth was 112%.

As to `Nc1ccc(/C=N/Nc2ccnc3c(O)cccc23)c2cccnc12`, the growth in the experiment on NCI-H23 lung was 74.6%; in the experiment with NCI-H226 lung it was 84%; in the experiment on HOP-62 NSCLC, 64.4%; in the experiment on NCI-H460 lung, 25.9%; with HOP-92 NSCLC, 88.1%; in the experiment with NCI-H522 lung it was 41.3%. Besides, the growth is 42.6% with A549/ATCC NSCLC; 50.7% in the experiment with 786-0 renal; 104% with COLO 205 colon; 37.4% in the experiment on DU-145 prostate; 0.593% (active) with K-562 leukemia; 101% in the experiment on MALME-3M melanoma. The growth was 0.678% (active) with MDA-MB-231 breast; 55.8% with RXF 393 renal; 43.5% with SF-268 CNS; 84.8% in the experiment on SF-295 CNS; 67.7% in the experiment with SF-539 CNS; 105% in the experiment with UACC-257 melanoma. Also, the growth with M14 melanoma is 53.8%.

In the case of `CN1CCN(CC(=O)Nc2cccc(-n3cc(-c4ccncc4)c(-c4ccc(Cl)c(O)c4)n3)c2)CC1`, the growth with NCI-H23 lung is 50.4%; in the experiment with NCI-H226 lung, 74.3%; in the experiment with HOP-62 NSCLC, 58.6%; in the experiment with NCI-H460 lung it was 13.3%; in the experiment with HOP-92 NSCLC, 15.4%; with NCI-H522 lung, 18.1%. The growth was 29.3% in the experiment with A549/ATCC NSCLC; 33.6% in the experiment on 786-0 renal; 13.5% in the experiment on COLO 205 colon; 19.4% in the experiment on DU-145 prostate; 11.8% with K-562 leukemia; 46.3% with MALME-3M melanoma. For the same molecule, the growth with MDA-MB-231 breast was 46.1%; in the experiment on RXF 393 renal, 35%; in the experiment on SF-268 CNS it was 47.7%; in the experiment on SF-295 CNS, 21.8%; in the experiment with SF-539 CNS it was 0.848% (active); with UACC-257 melanoma, 24.9%. Also, the growth in the experiment with M14 melanoma was 8.05% (active).

On to `CCN(CC)CC(=O)N(CC)c1ccc(C)c(Cl)c1`, for which the growth is 103% in the experiment on NCI-H23 lung; 99.8% in the experiment on NCI-H226 lung; 91% with HOP-62 NSCLC; 104% in the experiment with NCI-H460 lung; 90.1% in the experiment on HOP-92 NSCLC; 83.8% with NCI-H522 lung. The growth in the experiment with A549/ATCC NSCLC is 86.3%; with 786-0 renal, 98.4%; in the experiment on COLO 205 colon, 101%; in the experiment on DU-145 prostate, 103%; in the experiment on K-562 leukemia it was 108%; with MALME-3M melanoma it was 96.2%. Moreover, the growth in the experiment with MDA-MB-231 breast was 113%; with RXF 393 renal, 105%; in the experiment with SF-268 CNS, 92.9%; in the experiment on SF-295 CNS it was 101%; with SF-539 CNS, 108%; in the experiment with UACC-257 melanoma, 88.7%. Besides, the growth in the experiment on M14 melanoma was 100%.

For `Nc1ncnc2c1ncn2C1(CO)OCC(O)C(O)C1O` (configuration not stated), the growth was 96.8% with NCI-H23 lung; 107% in the experiment on NCI-H226 lung; 91.4% in the experiment on HOP-62 NSCLC; 107% in the experiment on NCI-H460 lung; 113% with HOP-92 NSCLC; 82.4% with NCI-H522 lung. For the same molecule, the growth in the experiment on A549/ATCC NSCLC was 96.7%; in the experiment with 786-0 renal, 101%; in the experiment with COLO 205 colon it was 113%; with DU-145 prostate, 104%; with K-562 leukemia it was 110%; in the experiment on MALME-3M melanoma, 98.6%. Besides, the growth was 109% with MDA-MB-231 breast; 110% with RXF 393 renal; 95.3% in the experiment on SF-268 CNS; 101% with SF-295 CNS; 96.5% in the experiment on SF-539 CNS; 101% with UACC-257 melanoma. The growth in the experiment on M14 melanoma was 97%.

`S=C(SSC(=S)N(c1ccccc1)c1ccccc1)N(c1ccccc1)c1ccccc1`: the growth was 100% with NCI-H23 lung; 99.2% with NCI-H226 lung; 97.6% in the experiment on HOP-62 NSCLC; 106% with NCI-H460 lung; 86.2% in the experiment with HOP-92 NSCLC; 81.1% in the experiment on NCI-H522 lung. The growth in the experiment with A549/ATCC NSCLC was 82%; in the experiment on 786-0 renal, 105%; with COLO 205 colon it was 132%; in the experiment on DU-145 prostate, 109%; in the experiment on K-562 leukemia, 104%; with MALME-3M melanoma, 99%. Besides, the growth in the experiment on MDA-MB-231 breast was 114%; with RXF 393 renal, 111%; in the experiment on SF-268 CNS, 97.8%; in the experiment with SF-295 CNS, 102%; in the experiment with SF-539 CNS, 109%; in the experiment on UACC-257 melanoma, 81.7%. Moreover, the growth with M14 melanoma was 101%.
